Screening results (PubChem)
Only some compounds are listed: those with a hit (about 9.2% of all), similar ones and a draw of the others.
Rab9 promoter act: Rab9 promoter activation | Huh7 Rab9 promoter-luciferase reporter, luminescence, 24 h | actives 2.8% (n = 320,000) | Potency, µM (series often up to 9.22 µM), for inactives: top-dose activation, negative = inhibition, usual class: activators | AID 485297; further: % of control where 0% means no effect; nearly all actives have a fitted effect of over 60% in size
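Using Huh7 cells stably transfected with Rab9 promoter–luciferase, compounds were incubated 24 h at 37 °C, 5% CO2; luciferase luminescence was read 10 min after reagent addition.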
NPC1 prom act: activators of NPC1 promoter | actives 2.4% (n = 320,000) | AID 485313 | Potency, µM (series often up to 9.22 µM), without a hit: top-dose activation, most hits filed as activators | Huh7 NPC1 promoter luciferase reporter, 24 h; further: % of control where 0% means no effect; nearly all actives have a fitted effect of over 60% in size
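NPC1 promoter–luciferase Huh7 cells; 24 h compound; luminescence.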
SMN2 splice enh: enhancers of SMN2 splice variant expression. HEK293 SMN2-luciferase splicing reporter, luminescence, 30-36 h. Potency, µM (titrated, usually from 46.1 µM), without a hit: at the highest dose activity change, positive = activation, hits mostly activators. actives 2.8% (n = 210,000); further: % of control where 0% means no effect; nearly all actives have a fitted effect of over 55% in size
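HEK293 cells carry an SMN2 […]–luciferase reporter in which exon 7 inclusion puts luciferase in frame. Cells were plated 10-12 h before compound addition, then incubated 30-36 h at 37C. ONE-Glo luminescence was read; sodium butyrate at 4.5 mM final served as control.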
FLuc modulator: firefly luciferase modulation, counter-screen for miR-21 project | P08659 | Potency, µM (series often up to 57.5 µM), for inactives: at the highest dose activity change, negative = inhibition, hits mostly inhibitors | purified FLuc, Km substrates, luminescence inhibition | AID 588342 | actives 6.9% (n = 360,000);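 further: plate controls were vehicle for no effect and reference inhibitor for full effect; nearly all actives have a fitted effect of over 55% in size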
Target sequence (P08659 whole entry, looked up): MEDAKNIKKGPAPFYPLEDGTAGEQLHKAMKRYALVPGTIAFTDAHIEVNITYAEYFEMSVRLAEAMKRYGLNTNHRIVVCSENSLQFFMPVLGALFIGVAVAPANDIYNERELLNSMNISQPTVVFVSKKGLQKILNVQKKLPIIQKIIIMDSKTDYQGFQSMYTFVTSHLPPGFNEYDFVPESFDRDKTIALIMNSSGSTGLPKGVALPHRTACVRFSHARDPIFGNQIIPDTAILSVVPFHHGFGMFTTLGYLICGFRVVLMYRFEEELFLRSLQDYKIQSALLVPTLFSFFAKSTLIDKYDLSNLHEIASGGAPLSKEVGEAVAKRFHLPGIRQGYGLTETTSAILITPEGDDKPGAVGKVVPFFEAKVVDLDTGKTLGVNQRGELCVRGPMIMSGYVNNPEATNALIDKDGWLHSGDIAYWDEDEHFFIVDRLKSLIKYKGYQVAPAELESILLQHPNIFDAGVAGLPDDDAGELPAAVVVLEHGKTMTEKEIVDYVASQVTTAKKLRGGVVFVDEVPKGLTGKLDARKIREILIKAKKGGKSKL
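Purified P. pyralis luciferase (10nM final) with 10uM D-luciferin and 10uM ATP (Km levels) in 50mM Tris acetate pH 7.5, 10mM Mg acetate, 0.01% Tween-20, 0.05% BSA; qHTS 6-point titration, ~60 µM downward; luminescence read.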
ELG1 genotoxic: inducers of genotoxicity in HEK293T ELG1-luciferase cells | HEK293T ELG1-luciferase reporter, luminescence, 16 h | Potency, µM (doses to about 46 µM), for inactives: top-dose activity change, positive = activation, hits mostly activators | actives 1.3% (n = 330,000); further: % of control where 0% means no effect; nearly all actives have a fitted effect of over 60% in size
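After overnight (16 hr) compound treatment at 37 °C, ELG1-luciferase HEK293T cells were lysed with ONE-Glo; luminescence quantified 30 min later at room temperature.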
ELG1 repair inh: blocks ELG1-dependent DNA repair in HEK293T cells; HEK293T ELG1-luciferase reporter, luminescence, 16 h; DNA damage induced by 5-fluorouridine; Potency, µM (doses to about 46.1 µM), without a hit: at the highest dose activity change, negative = inhibition, most hits filed as inhibitors; actives 2.3% (n = 330,000); further: on the % scale 0 is the no-effect control and ±100 the full control effect; nearly all actives have a fitted effect of over 55% in size
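Luminescence from the luciferase reporter, measured 30 min after ONE-Glo reagent at room temperature, was the read-out. Beforehand, 2,000 cells per well were exposed for 16 hr at 37 °C to 5-fluorouridine together with compound or vehicle.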
Numbers without * were called inactive; ? = inconclusive; / = no result shown; [ ] = dose if it differs, or a comment. The call rests on the fitted dose curve; in most records, active means well fitted curve in the direction sought with a large enough effect; inconclusive means small, poorly fitted or top-dose-only effect, or another doubt; inactive means no such curve, though single readings can be large; an effect the other way counts as inactive or inconclusive. Potency means the concentration at half of the fitted maximal effect.

SMILES | Rab9 promoter act | NPC1 prom act | SMN2 splice enh | FLuc modulator | ELG1 genotoxic | ELG1 repair inh
Cc1cccc(NC(=O)C2C3C=CC(O3)C2C(=O)O)c1 (configuration not stated) | 1% | -1% | / | -2% | -7% | 9%
CCn1cc(C2C(C(=O)Nc3cc(C)ccn3)=C(C)NC3=C2C(=O)CC(C)(C)C3)c(C)n1 (configuration not stated) | -3% | 0% | 3% | 2% | 1% | 1%
COc1cccc(C(=O)NCCC2=CCCCC2)c1 | 0.63µM* | 0.56µM* | ? | 3µM* | ? | ?
COc1ccc(NC(=O)C2CCCN(S(=O)(=O)c3c(C)[nH]c(=O)[nH]c3=O)C2)cc1Cl (configuration not stated) | 1% | 0% | 3% | -12% | -3% | 2%
COc1cc(CNc2ccc(NC(C)=O)cc2)ccc1OCc1ccccc1C | ? | 13% | 15% | 15µM* | ? | 10%
CCc1ccc(NC(=O)Cn2cnc3c(=O)n(C)c(=O)n(C)c32)cc1 | -7% | -3% | -14% | -3% | -10% | 11%
CCOc1ccc(CN(C)CC(=O)Nc2ccccc2C(=O)NC2CC2)cc1 | -1% | -7% | / | 3% | -5% | 15µM*
Cc1nc(-c2ccc(F)cc2)sc1CCNC(=O)C(=O)Nc1ccc2c(c1)OCO2 | / | / | / | -1% | / | /
Cc1cccc(C(=O)NC(=S)Nc2ccc(Cc3ccncc3)cc2)c1 | 4% | -3% | -27% | ? | -4% | -1%
CCOc1ccc(C(=O)COC(=O)Cc2n[nH]c(=O)c3ccccc23)cc1 | -19% | -26% | / | -14% | 5% | ?
O=C(Nc1nnc(SCC(=O)N2CCCCC2)s1)c1ccc(F)cc1F | 18% | 15% | / | 8.5µM* | 12% | ?
CCOc1ccccc1NC(=O)c1ccc2c(Cl)c3c(nc2c1)CCCC3 | / | / | -2% | 2.7µM* | / | /
COc1ccc(OC)c(NC(=O)Cn2cnc3ccc(S(=O)(=O)N4CCC(C)CC4)cc3c2=O)c1 | / | / | -7% | -7% | / | /
CCc1nnc(NC(=O)CSc2nc3c(cc2C#N)CCC3)s1 | 2.2µM* | 2.8µM* | 13µM* | 0.85µM* | ? | ?
CC(=O)Nc1ccc(C2=NN(Cc3nnc(-c4ccccc4)o3)C(=O)SC2)cc1 | 9% | 8% | 15% | ? | -3% | 16µM*
COC(=O)c1ccc(NC(=O)Cc2ccccc2)cc1 | 2.5µM* | 4µM* | 9% | 15µM* | ? | ?
COC(=O)[C@@H]1C[C@@]2(O)[C@H](O)[C@H](O)[C@H](O)C[C@H]2N1Cc1ccc(-c2ccccc2)cc1 | -5% | 0% | -24% | 0% | 0% | 5%
CCN(CC)S(=O)(=O)c1ccc(C)c(NC(=S)N2CCN(c3ccccn3)CC2)c1 | -2% | -2% | / | -1% | -32% | 16µM*
O=C(/C=C/c1ccc(Cl)cc1Cl)c1nc2ccccc2[nH]1 | 0% | 0% | -29% | 0.24µM* | 2% | 6%
COc1cc(/C=C2\Oc3cc(O)ccc3C2=O)ccc1O | 4µM* | 3.2µM* | / | 8.5µM* | 23µM* | ?
CCCC(=O)Nc1ccc(NC(=O)c2ccccc2OC)cn1 | 10% | 9% | -9% | ? | 2% | 15%
CCCOc1ccc(-c2nnn(CC(=O)N3CCCCC3)n2)cc1 | -2% | 1% | / | 17µM* | -6% | 0%
CCN(CC)CCN(C(=O)c1ccc(C(=O)c2ccccc2)cc1)c1nc2cc3c(cc2s1)OCO3 | 5% | -2% | / | -3% | -11% | -6%
Cc1ccc(-n2nnnc2C(Cl)(Cl)c2nnnn2-c2ccc(C)cc2)cc1 | -8% | -2% | -14% | ? | -2% | 2%
CN(C)S(=O)(=O)c1ccc(C(=O)Oc2ccccc2)cc1 | -2% | -2% | ? | -5% | 1% | 0%
SMILES | Rab9 promoter act | NPC1 prom act | SMN2 splice enh | FLuc modulator | ELG1 genotoxic | ELG1 repair inh
Cc1cc(N/N=C/c2ccc(O)cc2O)nc(-c2ccccc2O)n1 | 0% | 5% | -26% | 2.7µM* | -5% | 10µM*
N/C(=N\OC(=O)c1cccc2ccccc12)c1ccc(Br)cc1 | 13% | 15% | ? | ? | -12% | ?
Cc1cc(/C(N)=N/OC(=O)Nc2ccccc2)no1 | ? | 23% | / | ? | 9% | ?
CCOc1ccc(OCc2ccc(C(=O)NCc3ccncc3)o2)cc1 | ? | ? | 16% | -21% | ? | 0%
O=C(COC(=O)c1cc([N+](=O)[O-])ccc1N1CCOCC1)NC1CCCCC1 | 2% | -4% | / | 0% | 0% | -2%
CCOC(=O)c1cc(CC)sc1NC(=O)c1cccc(N2C(=O)CCC2=O)c1 | -2% | 0% | -4% | -9% | -3% | 18µM*
N#CC1(NC(=O)CSc2nnc(-c3ccccc3F)n2N)CCCCC1 | 3% | -2% | / | 1% | -2% | 4%
C=CCSc1cc(C)nc2c(-c3ccccc3)c(C)nn12 | 2% | -4% | / | 12µM* | 3% | -10%
O=C(NNc1c2ccccc2nc2ccccc12)c1cccc(O)c1 | -1% | 0% | -34% | 24µM* | -7% | 15µM*
Cc1ccc(NC(=O)c2ccc(=O)[nH]c2)cc1S(=O)(=O)N1CCCCCC1 | / | / | / | / | -3% | 16µM*
CCCCn1c(N)c(N(CCOC)C(=O)c2cc(-c3ccc(F)cc3)nc3ccccc23)c(=O)[nH]c1=O | 1% | -3% | / | -2% | 20% | ?
O=C(Nc1cccc(-c2nc3ccccc3c(=O)o2)c1)c1ccccc1 | 1% | 2% | -30% | -4% | 5% | 4%
Cc1ccc(Nc2nc(CSc3nnc(-c4cccs4)o3)cs2)cc1 | 19% | 21% | -17% | 6.7µM* | ? | 6%
CCOC(=O)c1c(C)nc2c(c1-c1ccccc1)C(=O)c1ccccc1-2 | -3% | 1% | -10% | -15% | -2% | ?
Cc1ccc(C(=O)/C=C/Nc2ccc3c(c2)OCO3)cc1 | 0.71µM* | 0.71µM* | ? | 0.27µM* | ? | ?
NS(=O)(=O)c1ccc2nc(NC(=O)c3ccncc3)sc2c1 | 23% | 18% | / | 6.7µM* | 12% | ?
C=CCC[C@H](Cc1ccc(F)cc1)C(=O)OC[C@@H](NC(=O)[C@H](CC=C)CC(=O)NCCO)C(C)(C)C | / | / | / | / | -1% | 6%
COc1ccc(CNC(=O)CSc2nnc(NC(=O)c3ccccc3F)s2)cc1 | 2.2µM* | 3.2µM* | / | 11µM* | ? | ?
Cc1ccc(Cn2c(SCc3ccc(C(=O)O)cc3)nc3cccnc32)cc1 | / | / | -3% | 17µM* | / | /
